Data published in PubChem BioAssay (Tox21).
Unmarked numbers belong to inactive results. Inconclusive results are not listed. Where a call stands in place of a potency, no number is given. Calls of active or inactive are those of the source. Unless noted, calls follow the shape of the dose curve; as a rule, active = well fitted curve in the direction sought with a large enough effect in the repeat runs; inconclusive = weak or mixed curves; inactive = no such curve, though single readings can be large; an effect the other way counts as inactive or inconclusive.

Experiments:
[1] = molecular target: Thyrotropin receptor (Homo sapiens) (UniProt P16473); assay: qHTS assay to identify small molecule antagonists of the thyroid stimulating hormone receptor (TSHR) signaling pathway (AID 1259385; calls by dose curve; also: nearly all actives have a fitted effect of over 20% in size)
Chain of Thyrotropin receptor (Homo sapiens) (P16473 whole entry, looked up): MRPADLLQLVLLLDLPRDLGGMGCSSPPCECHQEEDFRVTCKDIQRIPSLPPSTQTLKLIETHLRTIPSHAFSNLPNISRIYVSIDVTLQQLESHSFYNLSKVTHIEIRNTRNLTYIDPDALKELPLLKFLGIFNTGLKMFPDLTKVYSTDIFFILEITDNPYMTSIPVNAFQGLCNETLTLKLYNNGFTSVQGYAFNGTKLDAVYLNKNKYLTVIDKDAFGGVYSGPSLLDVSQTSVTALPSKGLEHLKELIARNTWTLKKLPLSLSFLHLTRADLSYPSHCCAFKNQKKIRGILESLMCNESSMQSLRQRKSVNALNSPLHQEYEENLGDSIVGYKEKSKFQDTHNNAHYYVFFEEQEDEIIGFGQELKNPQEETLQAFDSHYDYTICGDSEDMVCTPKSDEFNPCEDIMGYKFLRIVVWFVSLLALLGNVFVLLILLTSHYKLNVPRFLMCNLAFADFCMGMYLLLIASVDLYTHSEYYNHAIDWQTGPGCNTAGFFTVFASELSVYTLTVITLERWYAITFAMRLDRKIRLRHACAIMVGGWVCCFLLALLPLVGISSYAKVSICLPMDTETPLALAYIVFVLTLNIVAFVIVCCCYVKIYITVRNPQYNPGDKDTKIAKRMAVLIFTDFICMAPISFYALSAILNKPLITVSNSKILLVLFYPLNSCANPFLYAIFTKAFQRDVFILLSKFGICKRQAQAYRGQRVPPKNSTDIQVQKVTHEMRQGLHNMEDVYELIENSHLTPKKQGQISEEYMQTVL
Method in brief: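 TSHR-HEK293 cells (800/well) plated 18 h, then compounds with Ro20-1724 and TSH at 1.5 ng/mL final, 30 min at room temperature. cAMP quantified by HTRF (cAMP-d2/anti-cAMP-cryptate, 1 h); 15 concentrations in triplicate.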

[2] = qHTS assay to identify small molecule agonists of the estrogen receptor alpha (ER-alpha) signaling pathway in the presence of an antagonist - cell viability counter screen (AID 1259386);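 also: series mostly up to about 92 µM; cells exposed to compounds for 22 h at 37 °C before the viability read; nearly all actives have a fitted effect of over 30% in size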
Method in brief: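 VM7Luc4E2, stripped-serum pre-culture 5 d; 24hr plating; +ICI-182,780 10.0nM final; cpds 15 conc, 22hr, 37C/5% CO2; CellTiter-Fluor added at 21hr, fluorescence 1hr later.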

[3] = molecular target: Progesterone receptor (Homo sapiens) (UniProt P06401); assay: qHTS assay to identify small molecule agonists of the progesterone receptor (PR) signaling pathway (AID 1346784; calls by dose curve; also: nearly all actives have a fitted effect of over 30% in size)
Chain of Progesterone receptor (Homo sapiens) (P06401 whole entry, looked up): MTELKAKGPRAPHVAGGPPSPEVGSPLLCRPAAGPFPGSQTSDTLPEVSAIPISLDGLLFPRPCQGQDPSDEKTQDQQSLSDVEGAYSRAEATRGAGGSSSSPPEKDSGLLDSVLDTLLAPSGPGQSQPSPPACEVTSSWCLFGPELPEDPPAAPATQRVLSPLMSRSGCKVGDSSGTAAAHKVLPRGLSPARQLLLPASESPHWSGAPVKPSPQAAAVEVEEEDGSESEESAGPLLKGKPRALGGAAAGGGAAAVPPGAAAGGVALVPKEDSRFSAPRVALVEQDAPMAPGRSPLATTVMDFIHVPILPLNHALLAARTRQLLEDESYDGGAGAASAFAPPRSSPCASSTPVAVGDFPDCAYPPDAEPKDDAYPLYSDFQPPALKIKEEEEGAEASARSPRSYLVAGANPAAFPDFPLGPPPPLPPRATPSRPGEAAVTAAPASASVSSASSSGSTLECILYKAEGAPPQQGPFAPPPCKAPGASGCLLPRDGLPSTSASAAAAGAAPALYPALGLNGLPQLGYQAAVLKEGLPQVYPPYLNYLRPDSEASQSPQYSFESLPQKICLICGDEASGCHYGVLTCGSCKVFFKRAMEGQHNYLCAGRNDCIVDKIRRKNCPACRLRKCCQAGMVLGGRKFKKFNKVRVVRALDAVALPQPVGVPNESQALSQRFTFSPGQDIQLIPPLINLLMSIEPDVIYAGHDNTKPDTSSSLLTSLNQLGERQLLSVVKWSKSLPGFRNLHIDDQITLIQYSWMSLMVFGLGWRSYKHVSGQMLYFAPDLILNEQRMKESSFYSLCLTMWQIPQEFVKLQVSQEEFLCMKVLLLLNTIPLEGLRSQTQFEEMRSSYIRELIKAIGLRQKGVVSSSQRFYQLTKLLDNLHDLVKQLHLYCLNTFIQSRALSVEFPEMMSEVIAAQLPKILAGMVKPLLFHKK
Method in brief: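 Using charcoal-stripped serum (2%) to limit endogenous steroids, PR-UAS-bla HEK 293T cells received compounds for 16 hr at 37C after 6 hr plating; beta-lactamase FRET fluorescence was recorded following 2 hr substrate loading at room temperature.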

[4] = molecular target: Progesterone receptor (Homo sapiens) (UniProt P06401); assay: qHTS assay to identify small molecule antagonists of the progesterone receptor (PR) signaling pathway (AID 1346795; active = well fitted inhibition curve with a large enough effect in the signal ratio in the repeat runs, not every such curve was filed as active; the % refers to the signal ratio)
Method in brief: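 Inhibition of R5020-induced (1 nM final) beta-lactamase reporter signal in PR-UAS-bla HEK293T cells was scored by FRET fluorescence after overnight (16 hr) compound treatment.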

[5] = qHTS assay to identify small molecule antagonists of the progesterone receptor (PR) signaling pathway - cell viability counter screen (AID 1346798); also: series mostly up to about 92 µM; nearly all actives have a fitted effect of over 50% in size
Method in brief: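 ATP content as viability readout: CellTiter-Glo luminescence, 30 min room temperature, in PR-UAS-bla HEK293T cells after 16 hr compound/R5020 treatment at 37C and 5% CO2.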

[6] = qHTS assay to identify small molecule agonists of the progesterone receptor (PR) signaling pathway - cell viability counter screen (AID 1346799; calls by dose curve; also: nearly all actives have a fitted effect of over 45% in size)
Method in brief: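 Cytotoxicity in PR-bla HEK293T cells: 16 h compound, 37C; CellTiter-Glo added post-FRET read; luminescence after 30 min RT.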

[7] = qHTS assay to identify small molecule antagonists of the TGF-beta/Smad signaling pathway - cell viability counter screen (AID 1346824); also: nearly all actives have a fitted effect of over 50% in size
Method in brief: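 SBE-bla HEK 293T cells, incubated overnight, then compound plus 0.25 ng/mL TGF-beta1 (stock added) for 5 hr at 37 C. Viability was read in the same wells by CellTiter-Glo luminescence after 30 min at room temperature.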

[8] = qHTS assay to identify small molecule agonists of the TGF-beta/Smad signaling pathway - cell viability counter screen (AID 1346829); also: top concentration of the series differs between compounds; nearly all actives have a fitted effect of over 45% in size
Method in brief: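 Cytotoxicity counter screen: CellTiter-Glo luminescence (30 min, room temperature) measured in the SBE-bla HEK 293T reporter wells after 5 hr compound treatment at 37 C and the 2 hr substrate step.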

[9] = qHTS assay to identify small molecule agonists of the TGF-beta/Smad signaling pathway (AID 1346859; active = well fitted activation curve with a large enough effect in the signal ratio in the repeat runs, not every such curve was filed as active; the % refers to the signal ratio; also: series mostly up to about 77 µM)
Method in brief: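 Stable Smad binding element-beta-lactamase HEK 293T cells; 5 hr compound exposure at 37 C under 5% CO2; 2 hr room-temperature substrate step; fluorescence excited at 405 nm, collected at 460 nm and 530 nm.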

[10] = molecular target: Thyrotropin-releasing hormone receptor (Homo sapiens) (UniProt P34981); assay: qHTS assay to identify small molecule antagonists of the thyrotropin-releasing hormone receptor (TRHR) signaling pathway (AID 1346877; active = well fitted inhibition curve with a large enough effect in the repeat runs, not every such curve was filed as active; also: series mostly up to about 51 µM)
Chain of Thyrotropin-releasing hormone receptor (Homo sapiens) (P34981 whole entry, looked up): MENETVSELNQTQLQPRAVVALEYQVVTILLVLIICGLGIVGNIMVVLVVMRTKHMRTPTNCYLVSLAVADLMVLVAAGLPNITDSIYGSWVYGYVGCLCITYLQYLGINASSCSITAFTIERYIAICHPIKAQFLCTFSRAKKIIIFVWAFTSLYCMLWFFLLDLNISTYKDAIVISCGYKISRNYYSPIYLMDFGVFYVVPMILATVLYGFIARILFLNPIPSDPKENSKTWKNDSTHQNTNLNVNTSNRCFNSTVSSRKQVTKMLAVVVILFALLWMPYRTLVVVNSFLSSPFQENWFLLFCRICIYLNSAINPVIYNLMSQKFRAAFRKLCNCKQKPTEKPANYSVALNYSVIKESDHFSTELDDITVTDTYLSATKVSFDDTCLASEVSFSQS
Method in brief: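 Intracellular calcium fluorescence, read kinetically every second over 3 min, reports TRH-evoked signalling in HEK293 cells carrying TRHR. Test compounds were added 5 min ahead of a 1 nM TRH challenge.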

[11] = molecular target: Thyrotropin-releasing hormone receptor (Homo sapiens) (UniProt P34981); assay: qHTS assay to identify small molecule agonists of the thyrotropin-releasing hormone receptor (TRHR) signaling pathway (AID 1346891; calls by dose curve;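 also: HEK293 cells expressing TRHR with calcium dye readout; series mostly up to about 58 µM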)
Method in brief: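 In 1536-format, 1500 TRHR-Hek293 cells per well grew 18 h, took up calcium dye for 2 h at 37 °C, received compound, and were read kinetically; 15-point titrations, triplicates.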

[12] = Human pregnane X receptor (PXR) small molecule agonists, qHTS cell viability counter screen (AID 1346977); also: nearly all actives have a fitted effect of over 50% in size
Method in brief: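 Readout is CellTiter-Fluor fluorescence from PXR-Luc HepG2 cells. Plated cells rested 5hr, then were treated with compounds for 24hr at 37C and 5% CO2, with reagent present during the last hour.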

[13] = Caspase-3/7 induction in HepG2 cells by small molecules, qHTS assay (AID 1346978); also: nearly all actives have a fitted effect of over 15% in size
Method in brief: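 Wild-type HepG2 cells, 2,000/well, settled 5 hr at 37 C and 5% CO2, then compound-treated for 17 hr; caspase-3/7 activity read by luminescent Caspase-Glo 3/7 after 30 min at room temperature.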

[14] = Caspase-3/7 induction in CHO-K1 cells by small molecules, qHTS cell viability counter screen (AID 1346979); also: nearly all actives have a fitted effect of over 35% in size; also: potency is read from the fitted curve at half-maximal effect
Method in brief: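 To flag cytotoxic compounds, treated CHO-K1 wild-type cells were given CellTiter-Fluor at 16hr and read fluorescently after 1hr at 37C; the caspase-3/7 luminescence was measured in these same wells.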

[15] = Caspase-3/7 induction in CHO-K1 cells by small molecules, qHTS assay (AID 1346980); also: nearly all actives have a fitted effect of over 15% in size
Method in brief: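 Wild-type CHO-K1 cells exposed to compounds for 17hr at 37 C, 5% CO2. Caspase-3/7 activity then measured by Caspase-Glo 3/7 luminescence after 30min at room temperature.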

[16] = Caspase-3/7 induction in HepG2 cells by small molecules, qHTS cell viability counter screen (AID 1346981); also: series mostly up to about 92 µM; nearly all actives have a fitted effect of over 30% in size
Method in brief: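 HepG2, WT, 2,000 cells/well; 5 hr pre-incubation 37 C/5% CO2; compound pin-transferred from DMSO; 16 hr exposure; CellTiter-Fluor, 1 hr; fluorescence read.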

[17] = molecular target: Nuclear receptor subfamily 1 group I member 2 (Homo sapiens) (UniProt O75469); assay: Human pregnane X receptor (PXR) small molecule agonists, qHTS assay (AID 1346982); also: nearly all actives have a fitted effect of over 35% in size; also: potency is read from the fitted curve at half-maximal effect
Chain of Nuclear receptor subfamily 1 group I member 2 (Homo sapiens) (O75469 whole entry, looked up): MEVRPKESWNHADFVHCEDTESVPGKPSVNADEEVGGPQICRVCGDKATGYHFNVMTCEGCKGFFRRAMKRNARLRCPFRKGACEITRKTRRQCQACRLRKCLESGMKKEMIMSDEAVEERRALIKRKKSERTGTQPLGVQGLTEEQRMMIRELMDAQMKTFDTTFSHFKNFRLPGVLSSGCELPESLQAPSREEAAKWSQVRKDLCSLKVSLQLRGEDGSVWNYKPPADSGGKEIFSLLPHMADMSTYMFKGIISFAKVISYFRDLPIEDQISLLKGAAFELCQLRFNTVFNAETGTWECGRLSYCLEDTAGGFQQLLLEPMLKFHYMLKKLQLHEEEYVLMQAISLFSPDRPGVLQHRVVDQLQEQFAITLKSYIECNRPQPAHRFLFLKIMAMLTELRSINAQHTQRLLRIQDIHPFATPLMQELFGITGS
Method in brief: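 Luciferase signal from ONE-Glo (30 min, room temperature) measured activation of hPXR-driven CYP3A4 reporter expression in PXR-Luc HepG2 cells treated with compounds for 24 hr at 37 C.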

[18] = molecular target: Nuclear receptor subfamily 1 group I member 2 (Rattus norvegicus) (UniProt Q9R1A7); assay: Rat pregnane X receptor (rPXR) activation by small molecules, qHTS assay (AID 1346983); conditions: rPXR luciferase reporter cells, One-Glo luminescence, 24 h; hits give high values; also: nearly all actives have a fitted effect of over 20% in size
Chain of Nuclear receptor subfamily 1 group I member 2 (Rattus norvegicus) (Q9R1A7 whole entry, looked up): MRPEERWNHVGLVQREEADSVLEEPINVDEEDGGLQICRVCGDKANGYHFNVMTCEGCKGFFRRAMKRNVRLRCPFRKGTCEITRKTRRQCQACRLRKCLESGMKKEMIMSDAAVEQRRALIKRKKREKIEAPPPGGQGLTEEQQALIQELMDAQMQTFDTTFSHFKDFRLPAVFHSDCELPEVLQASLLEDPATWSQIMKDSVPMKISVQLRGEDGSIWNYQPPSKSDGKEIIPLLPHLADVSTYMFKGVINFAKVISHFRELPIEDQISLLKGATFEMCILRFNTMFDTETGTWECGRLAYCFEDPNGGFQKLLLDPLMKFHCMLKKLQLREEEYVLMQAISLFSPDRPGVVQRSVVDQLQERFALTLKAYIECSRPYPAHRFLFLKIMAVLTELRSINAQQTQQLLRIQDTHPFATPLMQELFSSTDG
Method in brief: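 Cell-based rPXR activation assay: rPXR cells, 2,000 per well, rested 5hr at 37 C, then exposed to compounds in DMSO for 24 hr at 37 C. Luciferase activity read by One-Glo luminescence after 30 min at room temperature.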

[19] = molecular target: Nuclear receptor subfamily 1 group I member 2 (Homo sapiens) (UniProt O75469); assay: CYP3A4 induction through human pregnane X receptor (PXR) by small molecules, qHTS assay (AID 1346984); also: nearly all actives have a fitted effect of over 40% in size
Method in brief: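 Luminescence readout: luciferase signal after One-Glo (30 min, room temperature), following 3 h at 37C with 3uM final Luciferin-IPA P450 substrate. Cells were DPX-2 (HepG2, PXR/CYP3A4-luc co-transfected) dosed for 24 h.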

[20] = molecular target: Nuclear receptor subfamily 1 group I member 2 (Homo sapiens) (UniProt O75469); assay: Human pregnane X receptor (PXR) activation by small molecules, qHTS assay (AID 1346985); also: nearly all actives have a fitted effect of over 40% in size
Method in brief: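 DPX-2 cells (HepG2 co-transfected with a PXR response element and a CYP3A4-promoter luciferase construct) were seeded at 2,000 per well, rested 5 hr at 37C, then exposed to DMSO-dissolved compounds for 24 hr. Activation was read as luciferase luminescence.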

| Structure (SMILES) | outcome [1] | Potency [2] | Potency [3] | Potency [4] | Potency [5] | Potency [6] | outcome [7] | Potency [8] | outcome [9] | Potency [10] | outcome [11] | Potency [12] | outcome [13] | Potency [14] | outcome [15] | Potency [16] | Potency [17] | max activation [18] | Potency [19] | Potency [20] |
| --- | --- | --- | --- | --- | --- | --- | --- | --- | --- | --- | --- | --- | --- | --- | --- | --- | --- | --- | --- | --- |
| CCC1(c2cccc(O)c2)CCCCN(C)C1 (stereo not given) | inactive | inactive | inactive | inactive | inactive | inactive | inactive | inactive | inactive | inactive | inactive | inactive | inactive | inactive | inactive | inactive | inactive | -1.16% | inactive | inactive |
| O=C(O)CBr | inactive | inactive | inactive | inactive | inactive | inactive | inactive | inactive | inactive | inactive | inactive | inactive | inactive | inactive |  | inactive | inactive |  |  |  |
| N[C@@H]1C[C@H]1c1ccccc1 | inactive | inactive | inactive | inactive | inactive | inactive | inactive | inactive | inactive | inactive | inactive | inactive | inactive | inactive | inactive | inactive | inactive | -1.36% | inactive | inactive |
| CCC(=O)c1ccc(Cl)cc1 | inactive | inactive | inactive | inactive | inactive | inactive | inactive | inactive | inactive | inactive | inactive | inactive | inactive |  | inactive | inactive | inactive |  |  |  |
| CCCCS(=O)(=O)Cl | inactive | inactive | inactive | inactive | inactive | inactive | inactive | inactive | inactive | inactive | inactive | inactive | inactive |  | inactive | inactive | inactive |  |  |  |
| CC(=O)CN(CC(C)=O)N=O | inactive | inactive | inactive | inactive | inactive | inactive | inactive | inactive | inactive | inactive | inactive | inactive | inactive | inactive | inactive | inactive | inactive |  |  |  |
| Clc1nc(Cl)nc(Nc2ccccc2Cl)n1 | inactive | inactive | inactive | inactive | inactive | inactive | inactive | inactive | inactive | inactive | inactive | inactive | inactive | inactive | inactive | inactive |  |  |  |  |
| CN(C)C(=O)Oc1cc(OC(=O)N(C)C)cc(C(O)CNC(C)(C)C)c1 (stereo not given) | inactive | inactive | inactive | inactive | inactive | inactive | inactive | inactive | inactive | inactive | inactive | inactive | inactive | inactive | inactive | inactive |  | -1.43% | inactive | inactive |
| C=CC=O | inactive | inactive | inactive | inactive | inactive | inactive | inactive | inactive | inactive | inactive | inactive | inactive | inactive | inactive | inactive | inactive |  |  |  |  |
| CCCCCCCC(=O)Cl | inactive | inactive | inactive | inactive | inactive | inactive | inactive | inactive | inactive | inactive | inactive | inactive | inactive | 49 µM (active) |  | inactive | 61.6 µM (active) |  |  |  |
| CCC(=O)OC1(c2ccccc2)CCN(C)CC1 | inactive | inactive | inactive | inactive | inactive | inactive | inactive | inactive | inactive | inactive | inactive | inactive | inactive | inactive | inactive | inactive | inactive |  |  |  |
| Cc1ccc(Cl)c(O)c1 | inactive | inactive | inactive | inactive | inactive | inactive | inactive | inactive | inactive | inactive | inactive | inactive | inactive | inactive | inactive | inactive | inactive | -0.916% | inactive | inactive |
| CCC1(c2ccccc2)CCC(=O)NC1=O (stereo not given) | inactive | inactive | inactive | inactive | inactive | inactive | inactive | inactive | inactive | inactive | inactive | inactive | inactive | inactive | inactive | inactive | inactive | -0.631% | inactive |  |
| C/C=C/CC#N | inactive | inactive | inactive | inactive | inactive | inactive | inactive | inactive | inactive | inactive | inactive | inactive | inactive | inactive |  | inactive |  |  |  |  |
| CC(Cc1ccccc1)NCCCCl (stereo not given) | inactive | inactive | inactive | inactive | inactive | inactive | inactive | inactive | inactive | inactive | inactive | inactive | inactive | inactive | inactive | inactive | inactive |  |  |  |
